Screening results: PubChem BioAssay, Buhrlage Lab, Dana-Farber Cancer Institute and Novartis Institutes for BioMedical Research (Cambridge, Mass)
USP10 block: human USP10 deubiquitinase inhibition; purified USP10, Ub-rhodamine fluorescence, 60 min; actives 1.1% (n = 47,000); Q14694; inhibition, % at 20 µM
USP8 block: inhibitors of human USP8 deubiquitinase; P40818; purified USP8, Ub-rhodamine cleavage fluorescence, 30 min; inhibition, % at 20 µM; actives 4.2% (n = 47,000)
UCHL1 block: human UCHL1 deubiquitinase inhibition; purified UCHL1, Ub-rhodamine cleavage fluorescence; actives 0.2% (n = 47,000); inhibition, % at 20 µM; P09936
Target sequence (P09936 whole entry, looked up): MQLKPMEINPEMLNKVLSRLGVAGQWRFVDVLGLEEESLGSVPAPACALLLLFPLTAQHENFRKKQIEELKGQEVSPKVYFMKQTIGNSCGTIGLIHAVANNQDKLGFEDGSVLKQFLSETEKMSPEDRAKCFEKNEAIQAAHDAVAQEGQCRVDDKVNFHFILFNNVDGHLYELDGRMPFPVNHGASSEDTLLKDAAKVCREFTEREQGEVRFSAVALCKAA
USP7 block: blocks human USP7 ubiquitin-rhodamine cleavage. actives 0.3% (n = 47,000). inhibition, % at 20 µM. AID 1645854. purified USP7, Ub-rhodamine cleavage fluorescence. Q93009
An asterisk follows results filed as active; nt = no result given. This is a sample that favours compounds with a hit; in the whole collection about 4.6% have one here. No stated cut-off is given here; in the data, active means inhibition above about 30%; inactive means the rest.

SMILES | USP10 block | USP8 block | UCHL1 block | USP7 block
NS(=O)(=O)c1cccc(NS(=O)(=O)c2ccc(/C=C/C(=O)OCC(=O)c3ccc(Br)cc3)cc2)c1 | 41.2* | 5.8 | 4.8 | 14.2
CC(C)c1ccc(S(=O)(=O)N2CCC(C(=O)N3CCc4sccc4C3)CC2)cc1 | -8.5 | 18.9 | 1.3 | 6.9
CC1(c2ncc(CNC(=O)c3ccn[nH]3)cn2)CCCCO1 (configuration not stated) | -1.9 | -3.5 | 0.0 | 2.6
Cc1cccc(C)c1NC(=O)Cn1c(=O)n(CCCCC(=O)NCc2ccc3c(c2)OCO3)c(=O)c2ccccc21 | 54.3* | 68.9* | 4.2 | 16.7
O=C(Cn1cnc(-c2noc(-c3ccc(F)cc3)n2)c1)Nc1ccccc1F | 25.9 | 66.7* | 7.5 | 14.5
Cc1ccc(N(CC(=O)Nc2cccc(C)c2C)S(=O)(=O)c2c(C)nn(C)c2C)cc1 | -5.2 | -16.5 | 0.0 | -50.0
Cc1ccc(C(=O)c2cn(CC(=O)Nc3ccccc3)c3ccc(C)cc3c2=O)cc1 | 35.6* | 61.9* | 8.2 | 18.6
Cc1cccc(OCC(=O)Nc2cc(F)c3nc(N4CCOCC4)ccc3c2)c1 | -9.6 | 60.5* | -5.2 | -10.5
O=C(Cn1c(=O)n(CCC(=O)N2CCc3ccccc3C2)c(=O)c2ccccc21)NCc1ccccc1Cl | 23.0 | 90.2* | 6.9 | -6.3
Cc1ccc(NC(=O)Cn2c(C)ncc(C(=O)NC3CCCC3)c2=O)c(F)c1 | -3.3 | 14.6 | 1.2 | 1.7
Cn1c(=O)c2c(nc(N3CCOCC3)n2CCSc2nnnn2-c2ccccc2)n(C)c1=O | -1.1 | -16.2 | -2.7 | -4.3
COCC(=O)Nc1cc(F)c2nc(N3CCOCC3)ccc2c1 | -6.3 | 88.7* | 2.1 | -6.0
Cc1ccc(C(=O)N2CCCN(c3cc(=O)n(C)c(=O)n3C)CC2)cc1 | -0.2 | -3.2 | -0.5 | 2.8
Cc1ccccc1NC(=O)Cn1c(=O)n(-c2ccc(CC(=O)NCCc3ccccc3)cc2)c(=O)c2sccc21 | 51.0* | 84.3* | 8.0 | 31.7*
CCC(C)C1NC(=O)C(CCC(N)=O)N(C)C(=O)C(C(C)C)N(C)C(=O)CNC(=O)C2CCCN2C(=O)C(Cc2ccccc2)NC(=O)C(C(C)CC)OC(=O)C(CCC(N)=O)N(C)C(=O)C(C(C)C)NC(=O)C2CCCCN2C1=O (configuration not stated) | -10.3 | -8.6 | -3.0 | -4.1
O=C(Cn1cnc2cc([N+](=O)[O-])ccc2c1=O)Nc1ccc2c(c1)OCCO2 | -7.8 | -201.4 | 1.1 | 3.1
COc1ccccc1C1CN2C(=O)CN(CCCCCO)C(=O)[C@]2(C)c2[nH]c3ccccc3c21 (some centres not stated) | 2.9 | -5.4 | 2.7 | -11.5
COc1ccc(Cn2c(=O)[nH]c3cc(C(=O)N4CCC(C(N)=O)(N5CCCCC5)CC4)ccc3c2=O)cc1 | 0.8 | 6.7 | 2.3 | -31.3
Cc1ccc(S(=O)(=O)c2nnn3c2nc(NCc2ccco2)c2sccc23)cc1 | 1.5 | 32.5* | -2.0 | 0.0
N=C1/C(=C/c2cn(Cc3ccccc3F)c3ccccc23)C(=O)N=C2SC(C(F)(F)F)=NN12 | 50.6* | 47.6* | 6.3 | 40.9*
CC(C)CC1Nc2ccc(C(=O)NCCCN3CCCC3)cc2NC1=O (configuration not stated) | 1.7 | 84.5* | 5.9 | -11.1
COc1ccc(NC(=O)CC(=O)c2ccc([N+](=O)[O-])cc2)cc1S(=O)(=O)Nc1ccc(Br)cc1 | 52.6* | 72.1* | 11.1 | 16.2
O=c1cc(-c2ccc(O)c(O)c2)oc2cc(O)cc(O)c12 | 36.0* | 31.4* | 24.8 | 10.7
COc1ccc(C(C(=O)NC2CCCCC2)N(C(=O)Cn2nnc3ccccc32)c2ccc(S(=O)(=O)N3CCC(C)CC3)cc2)cc1O (configuration not stated) | 16.6 | -5.5 | 8.9 | 8.6
COc1ccccc1CNC(=O)c1c(O)c2cnn(-c3cccc(C)c3)c2[nH]c1=O | 29.9 | 81.6* | 6.6 | -27.5
SMILES | USP10 block | USP8 block | UCHL1 block | USP7 block
CN(c1ccccc1)c1nc(=O)n(CC(=O)NC2CCc3ccccc32)c2ccccc12 (configuration not stated) | 17.3 | -15.1 | -0.1 | -8.2
Cc1ccc(NC(=O)CCc2nc(CSc3nc4ccc(C)cc4[nH]3)no2)cc1 | 0.4 | -5.1 | 3.1 | -4.7
O=C(O)c1ccccc1Cc1nc2scc(-c3ccccc3)c2c(=O)[nH]1 | 10.6 | 30.6* | 4.6 | -2.3
CCCCCCCCCc1cc(OC(=O)c2c(CCCCCCCCC)cc(O)cc2O[C@@H]2O[C@H](CO)[C@@H](O)[C@H](O)[C@H]2O)cc(O)c1C(=O)O | 97.5* | 94.8* | 84.4* | 100.4*
O=C(CNC(=O)c1ccc(F)c(F)c1)Nc1nc2ccccc2[nH]1 | 3.0 | 7.5 | 0.4 | 6.7
C=C1C(=O)[C@@]23C(CC[C@@H]1[C@H]2O)[C@@]12CO[C@@]3(O)[C@@H](O)[C@@H]1C(C)(C)CC[C@@H]2O (some centres not stated) | 1.2 | -1.5 | -1.2 | -0.1
CCCCNc1ccccc1C(=O)OCc1nnc(-c2cc(-c3ccc(OC)c(OC)c3)nc3ccccc23)o1 | -4.1 | 72.1* | 0.0 | 1.7
CC(OC(=O)c1cccc2ccccc12)C(=O)Nc1ccc(Cl)cn1 (configuration not stated) | 4.9 | -16.5 | 3.4 | 6.2
CC(C)(C)n1ncc2c(=O)n(CC(=O)OCc3ccccc3)cnc21 | -0.9 | -3.3 | 1.0 | -0.1
O=C(Nc1cccc(-c2nc(-c3ccc(=O)[nH]c3)no2)c1)c1ccco1 | -8.9 | 63.2* | 0.6 | -4.4
CCCc1cc(=O)n2[nH]c(COc3ccccc3)c(-c3ccccc3)c2n1 | 55.3* | -141.9 | 6.0 | 14.5
c1cc(-c2noc(C3CCCO3)n2)ccc1-c1csc(C2CC2)n1 (configuration not stated) | 2.5 | 4.6 | 4.5 | 1.5
CC1=CC2=NC(=O)/C(=C\c3cn(CCOc4ccccc4)c4ccccc34)C(=N)N2O1 | -1.3 | -20.0 | -47.3 | -32.5
COc1ccccc1OCC(=O)NCc1ccc(-c2nc(C)ncc2-c2ccccn2)cc1 | -0.2 | -15.0 | -2.5 | 2.0
Cc1ccc2[nH]cc(S(=O)(=O)c3ccc(C)c(F)c3)c(=O)c2c1 | 8.4 | 17.5 | 3.7 | 19.9
Cc1cccc(-c2noc(-c3nn(-c4cccc(C)c4)ccc3=O)n2)c1 | 4.5 | 5.3 | 8.2 | -14.2
Cc1ccc(S(=O)(=O)c2c[nH]c3cc(F)ccc3c2=O)cc1F | 11.0 | 68.8* | -0.4 | 15.4
NC(=O)c1nc(-c2ccccn2)nc2c1[nH]c(=O)n2-c1ccc2c(c1)OCO2 | -4.5 | -153.8 | 2.7 | 5.7
CCCCc1ccc(NC(=O)CCN2C(=O)[C@@H]3Cc4ccccc4CN3C2=O)cc1 | 0.4 | -5.2 | 0.6 | -0.4
COc1ccc(CN[C@H]2[C@H](O)[C@H](O)C[C@@H]2c2cncnc2)cn1 | -1.5 | 34.9* | 7.2 | -17.0
CC(NC(=O)c1ccccc1)c1nc2ccccc2n1CC(=O)Nc1ccc(C#N)cc1 (configuration not stated) | 41.4* | 78.0* | 2.9 | 18.3
CCn1c(SCC(=O)NC2CCCCC2)nc2ccccc21 | -0.8 | -12.0 | 0.3 | -18.0
O=C(Cn1cc(C(=O)C(F)(F)F)c2ccccc21)N1CCc2ccccc21 | 15.8 | 68.4* | 1.7 | 9.5
O=C1CC(C(=O)Nc2ccccc2F)n2nc(-c3ccccc3)cc2N1 (configuration not stated) | 15.6 | 38.8* | 2.1 | 6.3
O=C(CNC1Cc2ccccc2C1)Nc1ccccc1N1CCOCC1 | 1.9 | 46.1* | 2.8 | 1.4
COc1ccc(C(=O)COC(=O)c2ccccc2NS(=O)(=O)c2ccc(O)c([N+](=O)[O-])c2)cc1 | 62.8* | 61.8* | 5.4 | 24.3
COc1ccc(NC(=O)C2[C@@H]3C(=O)N(C4CCCCC4)C(=O)[C@@H]3[C@H]3c4ccccc4C=CN23)cc1 (some centres not stated) | -15.5 | 77.7* | -83.2 | -54.6
CCn1c(CNC(=O)c2cccc(C)c2)nnc1SCC(=O)N1CCCc2ccccc21 | 0.7 | 1.9 | 0.2 | -1.2
CSCC[C@H](NC(=O)c1ccc(NC(C)=O)cc1)c1nnc2ccccn12 | -2.4 | -0.2 | -0.7 | 0.2
CC(C)CN1CCC2(CC1)CN(S(=O)(=O)Cc1ccccc1)C2 | -1.0 | -2.2 | 0.8 | 4.2
